From ChEMBL document CHEMBL3988442, “University of Dundee, Small-Polar-MMV Screening Library” (2021)
For some assays here: Measured potencies and affinities stand elsewhere.

Columns and labels:
Parameters in all cases: scale not given: direction of the effect not stated beside the values
[1] = molecular target: Protein translocase subunit SecA (Escherichia coli (strain K12)) (UniProt P10408); test: Assay to Identify E. coli SecA ATPase Inhibitors; type: functional; details: 30 µM
[2] = molecular target: T1, Ubiquitin-activating enzyme e1, putative (Leishmania donovani (strain BPK282A1)) (UniProt E9BSI1); test: Leishmania donovani Ubiquitin Activating Enzyme (LdE1); type: functional; details: 30 µM
T1 sequence (whole entry): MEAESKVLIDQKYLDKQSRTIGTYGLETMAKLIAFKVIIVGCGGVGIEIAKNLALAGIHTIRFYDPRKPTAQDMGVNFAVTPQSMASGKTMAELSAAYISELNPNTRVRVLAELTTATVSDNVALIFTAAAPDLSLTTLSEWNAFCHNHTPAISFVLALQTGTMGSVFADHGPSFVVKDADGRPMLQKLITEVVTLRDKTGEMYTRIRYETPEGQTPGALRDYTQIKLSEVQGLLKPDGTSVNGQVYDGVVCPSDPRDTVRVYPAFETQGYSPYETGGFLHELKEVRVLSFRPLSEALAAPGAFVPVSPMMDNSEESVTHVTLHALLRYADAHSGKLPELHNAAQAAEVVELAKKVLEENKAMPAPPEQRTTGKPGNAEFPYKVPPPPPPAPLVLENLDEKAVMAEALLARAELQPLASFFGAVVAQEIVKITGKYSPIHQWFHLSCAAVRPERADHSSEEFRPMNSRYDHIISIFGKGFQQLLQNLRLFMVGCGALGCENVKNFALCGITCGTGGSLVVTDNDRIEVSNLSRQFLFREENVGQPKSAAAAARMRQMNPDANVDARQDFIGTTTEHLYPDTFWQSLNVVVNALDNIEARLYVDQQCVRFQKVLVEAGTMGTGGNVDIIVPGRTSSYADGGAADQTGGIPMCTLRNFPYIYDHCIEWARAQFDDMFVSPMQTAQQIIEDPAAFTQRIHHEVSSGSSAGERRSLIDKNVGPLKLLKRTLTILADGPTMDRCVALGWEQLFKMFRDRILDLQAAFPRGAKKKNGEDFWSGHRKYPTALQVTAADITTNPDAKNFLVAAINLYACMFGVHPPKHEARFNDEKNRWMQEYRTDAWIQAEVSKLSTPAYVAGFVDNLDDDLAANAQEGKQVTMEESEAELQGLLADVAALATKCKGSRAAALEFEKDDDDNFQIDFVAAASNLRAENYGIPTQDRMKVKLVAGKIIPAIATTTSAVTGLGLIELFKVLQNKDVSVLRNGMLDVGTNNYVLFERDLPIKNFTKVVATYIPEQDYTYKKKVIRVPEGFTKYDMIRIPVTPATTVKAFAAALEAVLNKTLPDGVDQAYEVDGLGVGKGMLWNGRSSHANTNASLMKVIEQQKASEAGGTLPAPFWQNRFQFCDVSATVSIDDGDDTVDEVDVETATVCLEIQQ

[3] = molecular target: AMP-activated protein kinase, AMPK (Homo sapiens) (UniProt P54646+O43741+P54619+Q9UGJ0+Q9Y478+Q13131+Q9UGI9); test: AMP-dependent Kinase enzyme assay. An in vitro enzyme assay that detects ADP turnover that is directly proportional to AMPK activity. This uses naive AMPK that is activated during the assay with MK-8722; type: functional; details: 30 µM
[4] = molecular target: Sialic acid-binding Ig-like lectin 9 (Homo sapiens) (UniProt Q9Y336); test: Hs-Siglec9 ALPHAscreen SOP 20170721; details: 10 µM
Trypanosoma cruzi = test: Trypanosoma cruzi phosphomannomutase and mannose-1-phosphate guanylyltransferase assay; type: functional; details: 10 µM
[5] = molecular target: T2, Arginase-2, mitochondrial (Homo sapiens) (UniProt P78540); test: in vitro enzyme assay to detect the production of urea directly proportional to the activity of Arginase II; type: functional; details: 33.3 µM; note: in the data most compounds retested in dose-response had high values
T2 sequence (whole entry): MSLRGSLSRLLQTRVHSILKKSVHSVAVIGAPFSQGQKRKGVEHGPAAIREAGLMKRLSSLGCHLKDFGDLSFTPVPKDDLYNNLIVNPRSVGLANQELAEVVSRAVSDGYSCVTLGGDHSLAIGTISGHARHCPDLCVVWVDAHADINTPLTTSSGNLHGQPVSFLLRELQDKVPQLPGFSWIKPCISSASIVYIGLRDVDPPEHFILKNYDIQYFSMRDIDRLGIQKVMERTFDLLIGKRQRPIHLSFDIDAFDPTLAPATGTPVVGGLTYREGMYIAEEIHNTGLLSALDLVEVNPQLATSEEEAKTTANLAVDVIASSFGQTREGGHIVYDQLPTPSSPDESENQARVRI

[6] = molecular target: T3, Proteasome subunit beta (Trypanosoma cruzi) (UniProt O96673); test: Trypanosoma cruzi proteasome chymotrypsin-like activity (TcProtChymo) assay.; note: in the data most compounds retested in dose-response had high values; type: functional; details: 9.37 µM
T3 sequence (whole entry): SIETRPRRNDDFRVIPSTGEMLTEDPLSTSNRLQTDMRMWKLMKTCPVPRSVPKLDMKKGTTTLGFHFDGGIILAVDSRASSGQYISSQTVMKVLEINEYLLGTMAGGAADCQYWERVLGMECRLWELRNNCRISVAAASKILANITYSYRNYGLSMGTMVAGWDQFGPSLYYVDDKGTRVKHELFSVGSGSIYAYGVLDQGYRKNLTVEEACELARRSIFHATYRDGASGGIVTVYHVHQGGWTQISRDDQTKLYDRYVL

Homo sapiens = species: Homo sapiens; test: To identify inhibition of the IFN signalling (Jak-Stat) pathway via expression of an eGFP reporter gene under the control of an IFN-stimulated response element (ISRE) containing MxA promoter.; type: functional; details: 30 µM
[7] = molecular target: T4, Tyrosyl-tRNA synthetase, putative (Trypanosoma cruzi (strain CL Brener)) (UniProt Q4DSP6); test: Trypanosoma cruzi tyrosyl tRNA synthetase (TcYRS) _High Tyrosine SOP; type: functional; details: 30 µM; note: in the data most compounds retested in dose-response had high values
T4 sequence (whole entry): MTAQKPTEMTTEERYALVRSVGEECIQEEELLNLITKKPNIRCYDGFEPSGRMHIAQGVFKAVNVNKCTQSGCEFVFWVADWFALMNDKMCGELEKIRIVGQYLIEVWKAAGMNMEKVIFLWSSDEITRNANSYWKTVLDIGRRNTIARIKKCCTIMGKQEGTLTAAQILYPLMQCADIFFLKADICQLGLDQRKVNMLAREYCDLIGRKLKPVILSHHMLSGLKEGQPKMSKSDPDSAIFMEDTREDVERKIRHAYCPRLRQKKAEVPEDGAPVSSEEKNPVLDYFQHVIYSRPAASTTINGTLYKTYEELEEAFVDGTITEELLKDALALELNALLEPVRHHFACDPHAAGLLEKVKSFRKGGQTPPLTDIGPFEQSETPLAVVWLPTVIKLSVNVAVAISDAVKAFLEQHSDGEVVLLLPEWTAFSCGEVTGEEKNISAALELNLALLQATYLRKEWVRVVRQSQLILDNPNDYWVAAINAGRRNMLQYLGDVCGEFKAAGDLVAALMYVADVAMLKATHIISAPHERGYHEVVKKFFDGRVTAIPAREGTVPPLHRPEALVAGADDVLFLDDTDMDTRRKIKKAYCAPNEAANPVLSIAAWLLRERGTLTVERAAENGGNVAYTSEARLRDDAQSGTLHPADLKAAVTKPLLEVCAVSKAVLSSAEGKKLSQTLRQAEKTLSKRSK

[8] = molecular target: T4, Tyrosyl-tRNA synthetase, putative (Trypanosoma cruzi (strain CL Brener)); test: Trypanosoma cruzi tyrosyl tRNA synthetase (TcYRS) SOP; type: functional; details: 30 µM
[9] = molecular target: Chromo domain-containing protein 1 (Saccharomyces cerevisiae (strain ATCC 204508 / S288c) (Baker's yeast)) (UniProt P32657); test: ScCHD-1 Enzyme Inhibition Assay; type: functional; details: 30 µM; note: in the data most compounds retested in dose-response had high values
Sequence of Chromo domain-containing protein 1 (Saccharomyces cerevisiae (strain ATCC 204508 / S288c) (Baker's yeast)) (P32657 whole entry, the tested form may be a part): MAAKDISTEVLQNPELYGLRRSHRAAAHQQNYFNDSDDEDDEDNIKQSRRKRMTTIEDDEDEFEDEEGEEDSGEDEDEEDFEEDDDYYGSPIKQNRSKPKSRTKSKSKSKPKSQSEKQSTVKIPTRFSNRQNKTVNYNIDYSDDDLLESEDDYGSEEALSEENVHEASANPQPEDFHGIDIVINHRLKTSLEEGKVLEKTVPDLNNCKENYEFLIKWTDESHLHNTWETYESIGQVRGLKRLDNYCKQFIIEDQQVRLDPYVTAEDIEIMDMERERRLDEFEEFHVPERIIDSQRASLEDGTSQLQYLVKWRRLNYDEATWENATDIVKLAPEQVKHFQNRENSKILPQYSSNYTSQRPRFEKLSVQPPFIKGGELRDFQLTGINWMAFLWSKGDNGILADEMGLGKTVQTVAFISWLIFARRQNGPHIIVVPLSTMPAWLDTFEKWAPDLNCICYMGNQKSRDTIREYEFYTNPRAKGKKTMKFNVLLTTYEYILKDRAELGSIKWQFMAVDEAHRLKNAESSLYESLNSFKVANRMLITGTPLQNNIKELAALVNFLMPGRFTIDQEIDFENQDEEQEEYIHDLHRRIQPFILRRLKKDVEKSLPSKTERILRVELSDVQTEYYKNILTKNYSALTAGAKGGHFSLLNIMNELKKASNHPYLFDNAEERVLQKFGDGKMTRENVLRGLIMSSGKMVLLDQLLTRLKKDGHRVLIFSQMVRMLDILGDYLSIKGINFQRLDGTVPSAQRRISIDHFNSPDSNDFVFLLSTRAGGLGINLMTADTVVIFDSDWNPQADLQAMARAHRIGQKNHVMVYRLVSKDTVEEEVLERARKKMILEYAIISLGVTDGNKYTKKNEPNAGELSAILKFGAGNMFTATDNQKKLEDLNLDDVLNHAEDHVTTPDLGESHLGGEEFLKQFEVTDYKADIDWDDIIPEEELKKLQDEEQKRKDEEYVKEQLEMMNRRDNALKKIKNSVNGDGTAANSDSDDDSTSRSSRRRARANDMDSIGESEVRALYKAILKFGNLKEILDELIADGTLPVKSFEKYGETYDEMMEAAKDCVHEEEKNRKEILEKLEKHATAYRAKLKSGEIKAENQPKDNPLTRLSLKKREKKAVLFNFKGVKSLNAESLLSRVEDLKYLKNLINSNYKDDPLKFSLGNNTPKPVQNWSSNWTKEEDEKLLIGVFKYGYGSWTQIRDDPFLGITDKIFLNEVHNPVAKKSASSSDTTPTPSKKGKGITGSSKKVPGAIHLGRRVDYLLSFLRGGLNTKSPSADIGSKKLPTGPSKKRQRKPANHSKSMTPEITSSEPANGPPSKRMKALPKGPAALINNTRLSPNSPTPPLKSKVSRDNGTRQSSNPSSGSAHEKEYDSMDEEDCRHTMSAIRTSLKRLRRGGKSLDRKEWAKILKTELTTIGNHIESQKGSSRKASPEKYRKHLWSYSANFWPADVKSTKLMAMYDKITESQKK

Sequence of Sialic acid-binding Ig-like lectin 9 (Homo sapiens) (Q9Y336 whole entry): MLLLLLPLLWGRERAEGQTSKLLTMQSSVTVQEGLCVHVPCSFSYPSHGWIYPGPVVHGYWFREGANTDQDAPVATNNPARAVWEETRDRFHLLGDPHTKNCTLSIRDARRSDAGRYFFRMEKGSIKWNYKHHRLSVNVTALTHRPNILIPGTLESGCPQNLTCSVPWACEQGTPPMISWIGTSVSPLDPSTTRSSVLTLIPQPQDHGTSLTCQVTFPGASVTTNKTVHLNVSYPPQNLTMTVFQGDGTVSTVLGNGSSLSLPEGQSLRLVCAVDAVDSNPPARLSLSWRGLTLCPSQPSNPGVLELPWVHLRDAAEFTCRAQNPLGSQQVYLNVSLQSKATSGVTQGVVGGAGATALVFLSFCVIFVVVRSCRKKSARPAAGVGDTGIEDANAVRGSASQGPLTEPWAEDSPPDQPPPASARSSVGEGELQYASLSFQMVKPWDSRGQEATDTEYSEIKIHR
Sequence of Protein translocase subunit SecA (Escherichia coli (strain K12)) (P10408 whole entry): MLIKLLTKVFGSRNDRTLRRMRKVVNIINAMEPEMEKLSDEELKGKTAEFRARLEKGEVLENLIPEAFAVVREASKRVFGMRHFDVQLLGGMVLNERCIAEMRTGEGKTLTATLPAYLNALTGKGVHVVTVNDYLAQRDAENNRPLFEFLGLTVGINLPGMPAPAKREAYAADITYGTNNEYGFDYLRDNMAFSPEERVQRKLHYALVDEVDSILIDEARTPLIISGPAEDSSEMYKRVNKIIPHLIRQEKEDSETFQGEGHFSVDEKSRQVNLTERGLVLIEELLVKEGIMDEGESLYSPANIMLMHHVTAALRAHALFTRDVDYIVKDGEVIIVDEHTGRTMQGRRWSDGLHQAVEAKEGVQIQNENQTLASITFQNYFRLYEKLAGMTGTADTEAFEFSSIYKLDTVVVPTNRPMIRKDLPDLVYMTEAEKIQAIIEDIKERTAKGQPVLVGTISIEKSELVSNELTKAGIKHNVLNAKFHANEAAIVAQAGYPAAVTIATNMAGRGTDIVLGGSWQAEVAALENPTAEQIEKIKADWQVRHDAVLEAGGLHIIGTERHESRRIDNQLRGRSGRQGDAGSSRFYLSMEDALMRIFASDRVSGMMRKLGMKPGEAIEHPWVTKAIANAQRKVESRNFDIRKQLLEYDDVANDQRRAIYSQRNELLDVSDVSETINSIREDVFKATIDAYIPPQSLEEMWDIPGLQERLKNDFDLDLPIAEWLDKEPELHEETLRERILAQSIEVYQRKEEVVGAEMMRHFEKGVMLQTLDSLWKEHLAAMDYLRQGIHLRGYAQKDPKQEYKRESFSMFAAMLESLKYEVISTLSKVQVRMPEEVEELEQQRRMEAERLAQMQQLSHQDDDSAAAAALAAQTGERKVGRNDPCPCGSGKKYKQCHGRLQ

Row | Compound | Percent Effect [1] | Percent Effect [2] | Percent Effect [3] | Percent Effect [4] | Percent Effect (Trypanosoma cruzi) | Percent Effect [5] | Percent Effect [6] | Percent Effect (Homo sapiens) | Percent Effect [7] | Percent Effect [8] | Percent Effect [9]
1 | Cc1nnn2c1COCC(CNC(=O)c1ccc3[nH]ccc3c1)C2 (stereo unspecified) | -2.29% | 13% | -0.0167% | 8.82% | 9.73% | -46.9% | 18.1% | 14.9% | 6.45% | 13.6% | -3.15%
2 | CN(C)C(=O)NC1COC2(CCN(Cc3ccccc3)CC2)C1 (stereo unspecified) | -6.16% | 0% | 7.68% | -1.66% | -3.94% | 1.17% | 6.26% | 21.5% | -3.19% | -6.41% | -1.6%
3 | CCN(CC)C(=O)Cn1ccc2cc(NC(=O)C3CCCO3)ccc21 (stereo unspecified) | -3.96% | 26.3% | -13.9% | 1.14% | 6.39% | -1.53% | 16.5% | 2.47% | 6.37% | 17.1% | -14.2%
4 | Cn1cc(C(=O)N[C@@H]2CN(Cc3cccs3)[C@@H]3CCCO[C@@H]32)cn1 | -4.79% | 13.3% | -3.04% | -0.505% | 0.579% | -49.6% | 9.74% | -5.26% | 1.04% | 12.5% | -7.8%
5 | CCOC(=O)NC(C(=O)NCc1ccc(N2CCCCC2)nc1)C(C)C (stereo unspecified) | -0.611% | 13.5% | -4% | -4.82% | -5.94% | 0% | 13.9% | 28.9% | 3.45% | 16.1% | -3.65%
6 | CC(C)Oc1cc(N2CCC(N3CCC(O)CC3)CC2)nc(N)n1 | 0.0362% | 8.11% | -10% | 8.23% | 4.63% | -0.476% | 11% | 12.1% | 8.99% | 17.1% | -4.42%
7 | Cc1nc(CNCc2c(C)nn(C)c2N2CCOCC2)cs1 | -2.88% | 7.89% | -0.222% | 9.92% | 3.95% | 2.68% | 5.68% | -6.91% | 4.41% | -4.88% | -3.53%
8 | CN(CCn1cccn1)S(=O)(=O)N1CCCC1c1ccco1 (stereo unspecified) | 1.7% | -5.41% | -2.17% | -0.333% | -5.48% | 9.43% | -3.05% | 13.8% | -0.99% | -6.1% | 3.02%
9 | Cc1nc(CN2C[C@@H]3CN(C(=O)C4CC4)C[C@@H]3C2=O)cs1 | -1.35% | 18.9% | 1.84% | -11.9% | -5.57% | 4.78% | 14.9% | 18.6% | 1.08% | 10.3% | -6.89%
10 | COc1ccc(C(=O)Nc2cnn(CC(=O)NC3CCCC3)c2)c(O)c1 | -2.21% | 13.7% | -8.3% | 5.57% | 3.77% | 0.798% | 9.16% | -10.3% | 11.5% | 25.9% | -3.82%
11 | Nc1nc(CN2CCCC(Cn3cncn3)C2)nc2ccccc12 (stereo unspecified) | 1.55% | -2.7% | -3.95% | 9.62% | 3.06% | -2.03% | -5.92% | 3.26% | 4.95% | 6.1% | 1.99%
12 | NC(=O)COc1cccc(C(=O)N2CCCC(n3cccn3)C2)c1 (stereo unspecified) | -3.05% | 13.5% | -1.18% | 4.63% | 8.45% | 1.29% | 16% | 4.13% | 4.95% | 28.1% | -6.2%
13 | CC(=O)N1CCCCC1c1nc2c(c(N3CCCCC3)n1)CN(C)CC2 (stereo unspecified) | 0.622% | -9.46% | 2.5% | 0.77% | 1.38% | -3.48% | 23.4% | 11.2% | 15.1% | 14.3% | -9.65%
14 | COc1ccc(CN(Cc2cncn2C)CC2CCCO2)c(OC)c1 (stereo unspecified) | -2.55% | 17.6% | 4.23% | -4.44% | -0.79% | 0.696% | 20% | 17.5% | 5.38% | 14.3% | -18.5%
15 | OCC1CCCN1c1cc(NCc2ccc(Cl)s2)ncn1 (stereo unspecified) | 0.246% | 8.86% | -3.63% | -2.18% | -1.95% | -3.66% | 24% | 74.3% | 4.17% | 15.2% | -15.5%
16 | Cc1cnc(C(=O)N2CCCC(n3ccnc3C)C2)cn1 (stereo unspecified) | -4.96% | 5.26% | -7.85% | 7.54% | 8.5% | 0.36% | 3.13% | 3.76% | 5.42% | 18.5% | -4.86%
